# A selection: hits, their analogues and other compounds. The true share with any hit is near 19%.
# DT40 TDP1 CPT – qHTS for Inhibitors of human tyrosyl-DNA phosphodiesterase 1 (TDP1): qHTS in cells in presence of CPT; chicken DT40 Tdp1-/-;hTDP1 cells + 20 nM CPT, ATP luminescence, 48 h; Potency, µM (series often up to 46.2 µM), for the others: at the top dose activity change, negative = growth inhibition, usual class: inhibitors; hit rate 12% among 420,000; note: potency is the fitted concentration of half-maximal effect; nearly all actives have a fitted effect of over 55% in size
#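 Cell growth measured by CellTiter-Glo luminescence after a minimum 48 h, 37 C compound exposure with 20 nM CPT in Tdp1-knockout DT40 cells stably expressing hTDP1, seeded 400/well; qHTS titration format.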
# TDP1 cell noCPT – qHTS for Inhibitors of human tyrosyl-DNA phosphodiesterase 1 (TDP1): qHTS in cells in absence of CPT. DT40 Tdp1-/- hTDP1 cells, no CPT, ATP luminescence, 48 h. Potency, µM (doses to about 46.2 µM), inactives show top-dose activity change, negative = growth inhibition, usual class: inhibitors. hit rate 15% among 420,000; note: potency is the fitted concentration of half-maximal effect; nearly all actives have a fitted effect of over 55% in size
#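 Chicken DT40 Tdp1-/- cells stably complemented with human TDP1 were seeded at 400 cells/well with DMSO in place of 20 nM camptothecin. After compound pinning, cells grew at least 48 hr at 37 °C; viability read by CellTiter-Glo luminescence.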
# ELG1 DNA repair – qHTS screen for small molecules that inhibit ELG1-dependent DNA repair in human embryonic kidney (HEK293T) cells expressing luciferase-tagged ELG1. HEK293T ELG1-luciferase reporter, luminescence, 16 h; DNA damage induced by 5-fluorouridine. Potency, µM (series often up to 46.1 µM), inactives show at the highest dose activity change, negative = inhibition, hits mostly inhibitors. hit rate 2.3% among 330,000; note: potency is the fitted concentration of half-maximal effect; nearly all actives have a fitted effect of over 55% in size
#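 Reporter activity after DNA damage by 5-fluorouridine is monitored. Compound-treated cells incubate 16 hr at 37 °C, then ONE-Glo is added for 30 min before luminescence reading.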
# HT1080 IDH1KD tx – qHTS for induction of synthetic lethality in tumor cells producing 2HG: qHTS for the HT-1080-IDH1KD cell line | HT-1080 IDH1 knockdown viability, ATP luminescence, 48 h | Potency, µM (doses to about 46.1 µM), for the others: at the highest dose activity, negative = toxicity, hits mostly cytotoxic | hit rate 2% among 360,000;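 note: potency is the fitted concentration of half-maximal effect; 0% = DMSO wells and -100% = cell-free medium wells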
#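 % activity derives from luminescence (CellTiter-Glo), normalised to DMSO and no-cell wells. HT-1080-IDH1KD cells, 750/well, had 48 h compound exposure at 37 °C.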
# IL-1B inflam inh – qHTS for Inhibitors of Inflammasome Signaling: IL-1-beta AlphaLISA Primary Screen; hit rate 4.7% among 360,000; activity change, % at 57.5 µM; THP-1 LPS/ATP IL-1B secretion, AlphaLISA, 16 h; stronger effect = lower value; in the data active = activity change below about -50%; inconclusive = mostly about -30% to -49%
#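 Secreted IL-1B measured by AlphaLISA bead assay after 16 h compound exposure of THP-1 cells; compounds (final up to 57.5 uM) added 1 h before LPS (250 ng/mL) and ATP (1.25 mM) stimulation; lower signal means less secretion.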
# HT1080NT lethal – qHTS for induction of synthetic lethality in tumor cells producing 2HG: qHTS for the HT-1080-NT fibrosarcoma cell line; HT-1080-NT fibrosarcoma viability, CellTiter-Glo ATP luminescence, 48 h; Potency, µM (titrated, usually from 46.1 µM), for inactives: top-dose activity, negative = less viability, usual class: cytotoxic; hit rate 1.6% among 360,000; AID 686970, 2013;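 note: NT is the 2HG producing partner of a matched IDH1 knockdown line; potency is the fitted concentration of half-maximal effect; 0% = DMSO-treated cells and -100% = media-only wells without cells; nearly all actives have a fitted effect of over 55% in size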
#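 Toxicity toward the 2HG-producing NT line was scored as %Activity, normalised to DMSO and no-cell wells, from CellTiter-Glo luminescence after 48 hours' treatment.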
# Active calls of the source: *; ? = inconclusive; nt = no result shown; [ ] = another dose, or the depositor's remark. Unless noted, calls come from the whole dose curve; as a rule, active = well fitted curve in the direction sought with a large enough effect; inconclusive = small, poorly fitted or top-dose-only effect, or another doubt; inactive = no such curve, though single readings can be large; an effect the other way counts as inactive or inconclusive. Unless noted, % is set by controls: 0 for no effect and ±100 for the full control effect.
SMILES,DT40 TDP1 CPT,TDP1 cell noCPT,ELG1 DNA repair,HT1080 IDH1KD tx,IL-1B inflam inh,HT1080NT lethal
O=C(Cc1cccc(C(F)(F)F)c1)Nc1cc(S(=O)(=O)N2CCOCC2)ccc1N1CCCC1,?,?,-3%,4%,-23,2%
O=C(Nc1ccc(Cl)c(Cl)c1)c1cccc(S(=O)(=O)NCc2cccnc2)c1,5.8µM*,12µM*,?,23µM*,-82*,7.3µM*
CCOC(=O)c1c(NC(C)=O)c2c3c(sc2n1Cc1cc(C)ccc1C)CCCC3,5.8µM*,?,nt,nt,nt,nt
O=c1[nH]c2c(c3c1CCCC3)CCCC2,21µM*,-15%,3%,-3%,40,-8%
CC1C(=O)N(Cc2ccc(F)cc2)c2ccccc2N1C(=O)c1c(F)cccc1F (stereo not given),16µM*,?,?,-11%,-2,0%
C[C@@H]1NS(=O)(=O)[C@H]2C[C@@H]3C=C[C@]2(O3)[C@H]1OC(=O)Nc1ccc(C(F)(F)F)cc1[N+](=O)[O-],?,?,-1%,0%,12,0%
O=C(Nc1ccc2c(c1)OCCO2)c1ccc(Br)s1,?,?,?,-1%,-76*,-5%
Cc1nc2ccccn2c1C(=O)N/N=C/c1cc(C)n(-c2ccc(Cl)cc2)c1C,16µM*,15µM*,?,-20%,6,-11%
N#Cc1cc2c(nc1SCc1cccnc1)CCCCC2,-24%,-23%,nt,0%[9.24 µM],-66*,-17%
Cc1cccc(N2CCN(C(=O)C(Cc3ccccc3)n3cccc3)CC2)c1C (stereo not given),18µM*,16µM*,-23%,?,22,-14%
O=C(NC1=NCCS1)c1cc(-c2cccs2)nc2ccccc12,-5%,-29%,?,1%,-64*,-1%
CC(=O)OCCN1c2ccccc2Sc2cnccc21,?,15µM*,nt,-11%,?,-7%
Cc1ccc(-c2cc(C(F)F)nc(S(C)(=O)=O)n2)cc1,0.92µM*,1.3µM*,?,21µM*,-102*,23µM*
O=C(CSc1nc2ccccc2c(=O)[nH]1)Nc1ccccc1C(F)(F)F,?,?,-1%,-7%,-5,-5%
COCC(=O)OCC(=O)N1N=C(c2ccc(Cl)cc2)CC1c1ccco1 (stereo not given),-25%,-29%,11%,-3%,-8,-7%
CCC1CN(C(=O)NCc2ccccc2)c2cc(C)ccc2O1 (stereo not given),?,?,-18%,1%,-10,0%
CCN1C(Nc2ccccc2)=NC[C@@H]1C,10%,8%,-20%,4%,18,-1%
Cc1ccc(S(=O)(=O)N2CCOCC2)cc1C(=O)OCC(=O)c1c(N)n(C)c(=O)n(C)c1=O,?,?,?,-6%,-6,-5%
CCOc1cc(N2CCOCC2)c(OCC)cc1NC(=O)COC(=O)CCOc1ccc(C)cc1,?,?,-26%,0%,-2,3%
CC1CCN(CCC(=O)Nc2ccc(Br)cc2)CC1,-1%,-19%,nt,?,-4,0%
CCc1ccc(S(=O)(=O)c2cn(CC)c3cc(N4CCOCC4)c(F)cc3c2=O)cc1,15µM*,?,nt,nt,nt,nt
CCC(C)NC(=O)c1ccccc1NC(=O)CN1C(=O)c2cccc3cccc1c23 (stereo not given),-1%,1%,nt,nt,nt,nt
Clc1ccc(CNc2nc3ccccc3c3nc(-c4cccnc4)nn23)cc1,-21%,?,nt,nt,nt,nt
CC(C)NC(=O)c1cc(C2CCCCN2S(=O)(=O)c2ccccc2)on1 (stereo not given),-26%,-26%,nt,7%,5,-13%
O=C(N/N=C/C(Cl)=C\c1ccccc1)c1ccco1,-20%,29µM*,?,0%,-23,0%
SMILES,DT40 TDP1 CPT,TDP1 cell noCPT,ELG1 DNA repair,HT1080 IDH1KD tx,IL-1B inflam inh,HT1080NT lethal
COc1ccc(NC(=O)CSc2n[nH]c(C(C)C)n2)c([N+](=O)[O-])c1,-18%,?,?,2%,-67*,-3%
COc1cc(OC)c(C2=NOC(C(=O)NCc3cccs3)C2)cc1Cl (stereo not given),2.3µM*,2.3µM*,1%,4.6µM*,13,4.1µM*
O=C(O)CCNc1nc(-c2ccccc2)nc2ccccc12,-2%,?,6%,-1%,4,-1%
CCc1nc(NCC2CC2)c2nnn(Cc3ccccc3)c2n1,?,?,nt,-17%,0,-6%
N#Cc1cccnc1N1CCN(C(=O)c2cccc3c2C(=O)c2ccc(-c4ccc(Cl)c(C(F)(F)F)c4)cc2S3(=O)=O)CC1,?,-23%,?,1%,11,9%
CCOC(=O)c1c(NC(=O)CSc2nnc(-c3ccccc3)o2)sc(C(C)=O)c1C,16µM*,23µM*,?,6%,12,10%
CC(C)C[C@@H](CNCC(=O)[C@H](CC(=O)O)NC(=O)c1[nH]cnc1C(=O)N[C@H](CN)CC(C)C)NC(=O)c1nc[nH]c1C(=O)N[C@@H](C)C(=O)O,13%,4%,nt,12%,12,5%
CCOC(=O)N(C)C[C@H]1OCc2cnnn2CCCC(=O)N([C@@H](C)CO)C[C@H]1C,6%,-21%,nt,9%,12,6%
CN(C(=O)COC(=O)c1ccc(S(=O)(=O)N2CCOCC2)cc1)c1ccccc1,3%,-15%,17%,19%,1,1%
COc1cc(C(=O)NC(=S)Nc2cccc3nc(C)ccc23)cc(OC)c1OC,4%,-8%,-1%,?,15,?
Cc1cc([N+](=O)[O-])ccc1-c1ccc(/C=N/NC(=O)Cc2ccccc2)o1,?,?,?,-23%,-9,-26%

# High-throughput results as filed in PubChem.
